Sfp inh – Sfp phosphopantetheinyl transferase inhibition. Q9F4F7. Biochemical Sfp PPTase activity, qHTS. Potency, µM, for inactives: largest response in the series, negative = inhibition, most hits filed as inhibitors. 310,000 compounds, 3.5% hits. AID 1490;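 further: the enzyme is Sfp with the accession as filed and its product quenches rhodamine fluorescence; 0% = enzyme reaction without inhibitor and -100% = no enzyme wells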
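Fluorescence-quenching assay: 15 nM Sfp-PPTase preincubated 15 min at room temperature with compound, then 5 uM rhodamine-CoA and 12.5 uM BHQ-2-labelled YbbR peptide added. Fluorescence (ex 525/em 598 nm) read at start and after 30 min; difference gives rate.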
HP1b binding inh – inhibitors of HP1-beta chromodomain binding to methylated histone tails | P83916 | AlphaScreen HP1-beta / biotin-H3K9me3 peptide binding | AID 540317 | 390,000 compounds, 0.56% hits | Potency, µM (doses to about 114 µM), inactives show at the top dose activity change, negative = inhibition, usual class: inhibitors; further: nearly all actives have a fitted effect of over 70% in size
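HP1-beta protein (50 nM final) preincubated 30 min at room temperature with biotinylated H3(1-18)K9me3 peptide (50 nM) in PBS pH 7.4, 0.01% Tween-20, then compound added for 30 min. AlphaScreen streptavidin donor/nickel chelate acceptor beads (10 ug/mL final), 30 min dark, luminescence read.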
L3MBTL1 block – L3MBTL1 (human) inhibition. Q9Y468. AlphaScreen L3MBTL1–H3K9me1 peptide binding. Potency, µM (series often up to 57.1 µM), without a hit: at the top dose activity, negative = inhibition, actives largely listed as inhibitors. 230,000 compounds, 0.66% hits; further: on the % scale 0 is the no-effect control and ±100 the full control effect; nearly all actives have a fitted effect of over 60% in size
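AlphaScreen assay: L3MBTL1 (50 nM final) was preincubated 30 min at room temperature with biotinylated H3(1-15)K9me1 peptide (75 nM final), then 30 min with library compounds; streptavidin donor and nickel chelate acceptor beads (10 ug/mL final) added, 30 min dark.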
G9a block – blocks human histone lysine methyltransferase G9a; 350,000 compounds, 8.8% hits; G9a H3K9 monomethylation, AlphaScreen, 2 h; Potency, µM (doses to about 102 µM), for inactives: at the top dose activity, negative = inhibition, most hits filed as inhibitors; Q96KQ7; further: on the % scale 0 is the no-effect control and ±100 the full control effect; nearly all actives have a fitted effect of over 75% in size
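G9a (20 nM) preincubated 15 min RT with compounds, then 500 nM biotinylated H3K9 peptide and 20 uM SAM added; 2 h RT reaction. Monomethyl-H3K9 product detected by AlphaScreen with anti-H3K9me1 antibody, streptavidin donor and anti-rabbit IgG acceptor beads.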
BAZ2B inh – BAZ2B (human) inhibition | 360,000 compounds, 4.4% hits | AlphaScreen BAZ2B-H3K14Ac peptide displacement | Q9UIF8 | AID 504333 | Potency, µM (highest dose often 114 µM), for the others: at the highest dose activity change, negative = inhibition, usual class: inhibitors; further: on the % scale 0 is the no-effect control and ±100 the full control effect; nearly all actives have a fitted effect of over 60% in size
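Compounds, titrated to a top concentration of 110 uM, were incubated 30 min at room temperature with preformed BAZ2B/acetyl-K14 H3 peptide complex (50 nM each). Proximity signal was measured by AlphaScreen after 20 min with beads.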
JMJD2A Tudor inh – inhibitors of human JMJD2A Tudor domain; AlphaScreen JMJD2A-Tudor / H3K4me3 peptide binding; Potency, µM (series often up to 114 µM), without a hit: top-dose activity change, negative = inhibition, most hits filed as inhibitors; 390,000 compounds, 4.4% hits; AID 504339; further: on the % scale 0 is the no-effect control and ±100 the full control effect; nearly all actives have a fitted effect of over 50% in size
Target sequence (O75164 whole entry, looked up, the tested form may be a part): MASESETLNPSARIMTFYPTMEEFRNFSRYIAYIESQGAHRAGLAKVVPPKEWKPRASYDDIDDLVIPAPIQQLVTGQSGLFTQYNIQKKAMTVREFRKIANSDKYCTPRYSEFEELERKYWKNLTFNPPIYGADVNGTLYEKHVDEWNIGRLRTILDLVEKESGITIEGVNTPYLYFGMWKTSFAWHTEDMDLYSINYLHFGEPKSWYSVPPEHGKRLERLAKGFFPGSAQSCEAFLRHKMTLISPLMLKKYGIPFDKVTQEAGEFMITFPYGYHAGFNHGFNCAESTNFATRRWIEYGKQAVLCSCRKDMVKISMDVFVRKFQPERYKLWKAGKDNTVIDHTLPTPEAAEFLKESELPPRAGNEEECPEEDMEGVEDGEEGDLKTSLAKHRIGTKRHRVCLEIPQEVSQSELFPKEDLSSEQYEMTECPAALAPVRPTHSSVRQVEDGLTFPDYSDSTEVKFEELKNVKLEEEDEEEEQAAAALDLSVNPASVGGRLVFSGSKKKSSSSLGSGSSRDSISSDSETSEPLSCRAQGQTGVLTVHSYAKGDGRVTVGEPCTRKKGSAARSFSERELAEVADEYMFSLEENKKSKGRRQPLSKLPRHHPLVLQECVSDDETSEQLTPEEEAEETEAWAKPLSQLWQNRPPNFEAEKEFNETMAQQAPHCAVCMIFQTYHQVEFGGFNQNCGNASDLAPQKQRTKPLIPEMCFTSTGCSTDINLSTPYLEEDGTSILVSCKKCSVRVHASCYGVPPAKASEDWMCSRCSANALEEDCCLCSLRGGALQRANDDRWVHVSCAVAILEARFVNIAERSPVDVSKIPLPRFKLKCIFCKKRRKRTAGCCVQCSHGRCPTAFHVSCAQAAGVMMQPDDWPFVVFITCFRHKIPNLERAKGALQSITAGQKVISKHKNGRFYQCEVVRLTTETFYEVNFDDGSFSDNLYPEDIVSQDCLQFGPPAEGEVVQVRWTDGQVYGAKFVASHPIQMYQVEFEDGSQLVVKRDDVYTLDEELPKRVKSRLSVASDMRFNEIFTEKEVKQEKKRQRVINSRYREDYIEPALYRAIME
An asterisk follows results filed as active; ? = inconclusive; nt = no result given; [ ] = remark or other dose. Only some compounds are listed: those with a hit (about 12% of all), similar ones and a draw of the others. The call rests on the fitted dose curve; in most records, active means well fitted curve in the direction sought with a large enough effect; inconclusive means small, poorly fitted or top-dose-only effect, or another doubt; inactive means no such curve, though single readings can be large; an effect the other way counts as inactive or inconclusive. Potency means the concentration at half of the fitted maximal effect.

SMILES	Sfp inh	HP1b binding inh	L3MBTL1 block	G9a block	BAZ2B inh	JMJD2A Tudor inh
Cc1ccc(S(=O)(=O)N2CCCCC2)cc1NC(=O)COC(=O)Cc1cccc2ccccc12	6%	5%	-3%	-11%[59 µM]	1%	-14%
O=C(Nc1ccc2ncccc2c1)c1ccccc1Cl	12%	20%	7%	10µM*	-20%	-4%
COCCn1c(CNC(=O)c2cc(OC)c(OC)c(OC)c2)nc2cccnc21	nt	28%[57 µM]	nt	-17%[59 µM]	-2%	-10%
Cc1cccc(C(=O)c2c(N)sc3c2CCCC3)c1	45µM*	-30%	-5%	32µM*	-36%	?
COc1cc(OC)cc(C2=Nn3c(nnc3-c3ccccc3O)SC2)c1	3%	nt	nt	nt	nt	-23%
Cc1ccc(CNC(=O)CC(C)S(=O)(=O)c2ccc3c(c2)NC(=O)CS3)o1 (configuration not stated)	25µM*	-13%	nt	nt	-24%	-8%
CC1=CC(=O)c2c(O)ccc(O)c2C1=O	25µM*	nt	0.79µM*	-189%[59 µM]	3.5µM*	nt
CCOC(=O)[C@]1(C(NC(=O)OC)c2cccc(C)c2)CCCC1=O (some centres not stated)	-4%	nt	nt	nt	nt	nt
N#Cc1c(NC(=O)CSc2nc(N)cc(=O)[nH]2)sc2c1CCCCCC2	22%	-2%	0%	45µM*	2%	-13%
CC(C)=CCOc1ccc2ccc(=O)oc2c1	3%	49%	23%	7%[12.7 µM]	10%	4%
Cc1nn2c(=O)cc(COC(=O)c3ccccc3NC(=O)C(C)C)nc2s1	nt	39%	nt	-3%[12.7 µM]	-14%	9%
Cc1ccc(NC(=O)[C@H](NC(=O)[C@@H]2Cc3ccccc3CN2)c2ccccc2)cc1	-9%	9%	nt	nt	?	-26%
Cc1cccc(C(=O)NCc2nnc(SCC(=O)NC3=NCCS3)n2C)c1	3%	16%	nt	-45%	5%	40µM*
S=C(c1ccc2c(c1)OCO2)N1CCCCCC1	-29%	9%	nt	50µM*	3%	-15%
O=C(O)CSc1nnnn1C1CCCCC1	9%	5%	59%	15%[0.501 µM]	5%	28µM*
COc1ccccc1C(=O)NNC(=S)Nc1ccccc1	28%	28%	9%	28µM*	5%	-7%
CC(=O)c1ccccc1OCCCN1CCCCC1	?	?	-2%	11µM*	50µM*	3.2µM*
NC(=O)CSc1nnc(-c2cccc(S(=O)(=O)N3CCOCC3)c2)n1C1CCCCCC1	11%	-9%	nt	8%	-4%	?
CCOC(=O)c1[nH]c(C)c(/C(O)=C2\C(=O)C(=O)N(CCN3CCOCC3)C2c2cccs2)c1C (configuration not stated)	1%	12%	-3%	45µM*	-8%	?
COc1ccc(N2C(=O)[C@@H]3[C@H](C2=O)[C@H]2C=CC=NN2[C@@H]3C(=O)Nc2ccc(Cl)cc2)cc1	35µM*	-6%	-11%	7.1µM*	-33%	?
CC(=O)Nc1cccc(NC(=O)CSc2ncc(-c3ccc(Cl)cc3)n2Cc2ccco2)c1	?	?	-22%[11.4 µM]	13µM*	13µM*	?
O=c1[nH]c(/C=C\c2cccc(O)c2)nc(O)c1[N+](=O)[O-]	10%	35%	3%	-74%	5%	-2%
CCN1C(C(=O)c2ccccc2)=C(OC(=O)C(C)C)c2ccccc2S1(=O)=O	nt	29%	nt	-16%[59 µM]	-26%	-29%
O=C(CSc1nnc(-c2cccs2)o1)Oc1ccc(Cl)cc1	nt	36%	nt	-26%[59 µM]	-6%	-13%
O=C(Cc1ccccc1)NC1CC(=O)N(c2ccccc2)C1 (configuration not stated)	nt	13%	nt	19%[59 µM]	0%	-3%
SMILES	Sfp inh	HP1b binding inh	L3MBTL1 block	G9a block	BAZ2B inh	JMJD2A Tudor inh
Cc1ccc(-c2csc(/C(C#N)=C/Nc3ccc4c(c3)OCCO4)n2)cc1	7%	18%	1%	-14%	-22%	-21%
COc1ccccc1N=Cc1c(C)[nH]n(-c2ccc(C)cc2C)c1=O	-6%	?	-8%	50µM*	-32%	?
C[C@H](NC(=O)CNC(=O)[C@@H](NC(=O)[C@H](Cc1ccccc1)NC(=O)CNC(=O)CNC(=O)[C@@H](N)Cc1ccccc1)[C@@H](C)O)C(=O)N[C@@H](CCCN=C(N)N)C(=O)N[C@@H](CCCCN)C(=O)N[C@@H](CO)C(=O)N[C@@H](C)C(=O)N[C@@H](CCCN=C(N)N)C(=O)N[C@H](CN)CCCCN	17%	nt	nt	10%[59 µM]	nt	nt
Cc1cc2oc(C(=O)Nc3cccc(-c4nc5ccccc5o4)c3)c(C)c2cc1C	nt	21%	nt	-2%[59 µM]	-26%	-5%
Cn1c(=O)[nH]c(=O)c2c1nc(N1CCCCC1)n2C/C=N/Nc1ccc(C(=O)O)cc1	-7%	36%	-8%	71µM*	-18%	-4%[11.4 µM]
Nc1c(C(=O)Nc2ccc(F)cc2)sc(=S)n1-c1ccccc1F	32µM*	-22%	nt	7.9µM*	-12%	-19%
O=C(O)c1ncn(Cc2ccc(Br)cc2)c1C(=O)O	50µM*	47%	8%	4µM*	32µM*	-99%
COc1ccc(N2CCN(C(=O)C3CCN(S(=O)(=O)c4cnc[nH]4)CC3)CC2)cc1	nt	15%	nt	?	nt	-9%
COC(=O)c1ccc(/C=N\N2CCN(c3ccccc3)CC2)cc1	22%	25%	-5%	0%	-8%	-18%
CCCCC1=CC2=CC(=O)C(C)(OC(=O)CC)C(=O)C2=CN1CCCN(CC)CC (configuration not stated)	7%	nt	nt	nt	nt	nt
O=S(=O)(c1ccccc1)c1nnn2c1nc(NC1CCCCCC1)c1sccc12	nt	44%	nt	-3%[59 µM]	-19%	1%
CC1CCN(S(=O)(=O)c2ccc3c(c2)CCN3C(=O)Nc2ccccc2Br)CC1	nt	41%	nt	13%[59 µM]	-3%	-17%
O=C(NC(=S)Nc1ccc(O)cc1)c1cncc(Br)c1	nt	10%	nt	nt	nt	-18%
Cc1cc2c(s1)c1cnn(Cc3cccc4cccnc34)c(=O)c1n2C	nt	nt	nt	nt	nt	-24%
CC(C)C[C@H](NC(=O)[C@H](Cc1ccccc1)NC(=O)CNC(=O)[C@H](CCC(=O)O)NC(=O)[C@H](CCCNC(=N)N)NC(=O)[C@H](C)NC(=O)[C@H](C)NC(=O)[C@@H](N)CC(=O)O)C(=O)N[C@@H](CC(=O)O)C(=O)N[C@H](C(=O)N[C@@H](CC(C)C)C(=O)N[C@H](C(=O)N[C@H](C(=O)N[C@@H](CC(C)C)C(=O)N[C@@H](Cc1cnc[nH]1)C(=O)N[C@@H](CCCNC(=N)N)C(=O)N[C@@H](C)C(=O)NCC(=O)N[C@@H](C)C(=O)N[C@@H](CCCNC(=N)N)C(=O)O)C(C)C)C(C)C)[C@@H](C)O	7%	nt	nt	nt	nt	nt
CC(C)OC(=O)C(C)Nc1n[nH]c(=S)[nH]c1=O (configuration not stated)	2%	52%	0%	45µM*	-21%	-1%
Cn1c(Cc2cccc3ccccc23)nnc1SCc1ccc([N+](=O)[O-])cc1	-4%	-8%	-3%	10µM*	-39%	?
O=C1CCCC(O)=C1N=Nc1cccc(C(=O)O)c1	-23%	-26%	8.9µM*	28µM*	nt	89µM*
CC(C)(C)C1CCC(C(=O)OCC(=O)Nc2ccc3[nH]c(=O)[nH]c3c2)CC1 (configuration not stated)	21%	16%	-2%	45µM*	-2%	-3%

High-throughput results: PubChem, National Center for Advancing Translational Sciences (NCATS)
